Measured values published in PubChem BioAssay (EPA / NIEHS).
Results filed as inconclusive are left out. Active and inactive are the calls of the source. The calls were made as follows: active = hit-call score of the fitted dose curve at least 0.9, where 1 is the maximum; inconclusive = response in the unintended direction; inactive = score below 0.9.

Each molecule was assayed against Estrogen receptor (Homo sapiens) + Estrogen receptor beta (Homo sapiens) (UniProt P03372+Q92731) (assay: OT_ER_ERaERb_1440: Odyssey Thera (OT) 24-hour HEK293T Protein-Complementation Assay for Estrogen Receptor-alpha/-beta Homodimer (AID 2283356);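 also: hits raise reporter fluorescence and both agonists and antagonists give an increase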).
Protocol: OT_ER_ERaERb_1440 is a cell-based assay that uses HEK293T, a human kidney cell line, with measurements taken at 24 hours after chemical dosing in a 384-well plate.OT_ER_ERaERb_1440 is one of one assay component(s) measured or calculated from the OT_ER_ERaERb_1440 assay. It is designed to make measurements of protein fragment complementation, a form of binding reporter, as detected with fluorescence intensity signals by Protein-fragment Complementation technology.Data from the assay component OT_ER_ERaERb_1440 was analyzed into 1 assay endpoint. This assay endpoint, OT_ER_ERaERb_1440, was analyzed in the positive analysis fitting direction relative to DMSO as the negative control and baseline of activity. Using a type of binding reporter, measures of receptor for gain-of-signal activity can be used to understand the binding at the pathway-level as they relate to the gene ESR1 and ESR2. Furthermore, this assay endpoint can be referred to as a primary readout, because the performed assay has only produced 1 assay endpoint. To generalize the intended target to other relatable targets, this assay endpoint is annotated to the nuclear receptor intended target family, where the subfamily is steroidal.
Protein-fragment complementation assay, or PCA, is a method for the identification and quantification of protein-protein interactions. In the PCA, the proteins of interest ("bait" and "prey") are each covalently linked to fragments of a third protein (e.g. DHFR, which acts as a "reporter"). Interaction between the bait and the prey proteins brings the fragments of the reporter protein in close proximity to allow them to form a functional reporter protein whose activity can be measured. The OT ER alpha / ER beta assay is a heterodimer PCA of the ligand binding domain (LBD) of ER alpha (amino acids 310-547) and human ER beta (amino acids 263-489) stably expressed in HEK293T cells. […] Fluorescent signal in the basal state of the assay is very low and is primarily punctuate and cytoplasmic. Modulation of this assay is quantified as an increase in mean fluorescence intensity in the nucleus (for agonists) or in the nucleus and cytoplasm (antagonists) relative to vehicle controls, and can be quantified on a high content imaging device or a laser scanning cytometer. The latter instrument is favored for this assay because of the rapid mode of data acquisition, the ability to acquire data from the entire cell population in a well (as opposed to a fraction of the well on the high content devices) and the larger dynamic range typically achieved with this instrument. To assess sensitivity of the ER alpha/ER beta LBD assay to ligand, cells were treated with the ER agonist 17- beta-estradiol (E2) in 10-point concentration- response format for 24 hours and monitored response on a laser scanning plate cytometer (Acumen eX3; TTP Lab Tech).

Chain of Estrogen receptor (Homo sapiens) + Estrogen receptor beta (Homo sapiens) (P03372 whole entry, looked up, the tested form may be a part): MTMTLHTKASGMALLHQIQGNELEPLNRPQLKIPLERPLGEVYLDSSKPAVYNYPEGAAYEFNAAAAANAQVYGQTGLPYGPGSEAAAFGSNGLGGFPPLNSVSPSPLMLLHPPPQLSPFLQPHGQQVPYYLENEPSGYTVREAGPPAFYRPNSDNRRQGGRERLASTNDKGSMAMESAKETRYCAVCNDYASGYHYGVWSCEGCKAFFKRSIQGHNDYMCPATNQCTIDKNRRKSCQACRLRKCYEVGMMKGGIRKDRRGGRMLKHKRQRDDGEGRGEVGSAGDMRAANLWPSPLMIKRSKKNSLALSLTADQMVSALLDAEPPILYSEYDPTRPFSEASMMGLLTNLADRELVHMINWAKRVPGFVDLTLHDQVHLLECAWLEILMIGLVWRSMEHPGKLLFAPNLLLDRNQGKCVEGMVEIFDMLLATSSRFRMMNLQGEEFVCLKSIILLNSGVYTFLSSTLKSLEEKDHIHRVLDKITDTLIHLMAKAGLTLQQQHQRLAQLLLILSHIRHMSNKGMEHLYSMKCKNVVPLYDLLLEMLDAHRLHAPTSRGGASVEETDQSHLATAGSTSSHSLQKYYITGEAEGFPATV
Chain of Estrogen receptor (Homo sapiens) + Estrogen receptor beta (Homo sapiens) (Q92731 whole entry, looked up, the tested form may be a part): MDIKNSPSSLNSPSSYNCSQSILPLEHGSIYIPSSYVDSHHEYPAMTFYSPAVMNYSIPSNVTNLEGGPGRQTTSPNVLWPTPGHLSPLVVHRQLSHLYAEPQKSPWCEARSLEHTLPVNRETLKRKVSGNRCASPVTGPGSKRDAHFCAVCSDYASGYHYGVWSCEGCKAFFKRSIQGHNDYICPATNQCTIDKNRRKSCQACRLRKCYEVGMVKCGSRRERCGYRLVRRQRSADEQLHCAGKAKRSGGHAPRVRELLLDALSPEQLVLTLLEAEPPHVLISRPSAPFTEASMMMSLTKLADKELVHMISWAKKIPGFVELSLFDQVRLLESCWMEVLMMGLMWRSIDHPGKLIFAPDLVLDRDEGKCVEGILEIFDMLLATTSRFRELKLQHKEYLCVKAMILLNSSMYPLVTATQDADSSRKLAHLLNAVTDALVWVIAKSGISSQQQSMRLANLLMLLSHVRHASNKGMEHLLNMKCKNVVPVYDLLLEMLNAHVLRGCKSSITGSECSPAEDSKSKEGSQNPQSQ

SMILES | outcome | AC50
CCCCCCCCCC=O | inactive | –
CCCCc1ccc(N)cc1 | – | 39.6 µM (active)
CCCCCCCCC=O | inactive | –
CC(=O)OCCOC(C)=O | inactive | –
O=Nc1ccc(Nc2ccccc2)cc1 | inactive | –
BrC1CCC(Br)C(Br)CCC(Br)C(Br)CCC1Br (stereo unspecified) | – | 60.4 µM (active)
CCC/C=C/C=O | inactive | –
C=C(C)C(=O)O | inactive | –
OCCN1CCNCC1 | inactive | –
CC(C)(N)CO | inactive | –
CCCCCCCCCCCCCC(=O)O | inactive | –
Cc1ccc(S)cc1 | inactive | –
NCCCN1CCOCC1 | inactive | –
CC(C)c1cccc(O)c1 | inactive | –
NC(=O)Nc1ccc(Cl)cc1 | inactive | –
CCN(CC)c1ccc2c(-c3ccccc3C(=O)O)c3ccc(=[N+](CC)CC)cc-3oc2c1 | – | 12 µM (active)
CCCCOCCOCCOCCOCCO | inactive | –
c1ccc(CCCc2ccccn2)cc1 | inactive | –
CC1COc2ccccc2N1C(=O)C(Cl)Cl (stereo unspecified) | inactive | –
CCCCCCCCC | inactive | –
OCCOCCOCCOCCO | inactive | –
